{"source": "paper PMC5540273", "about": "(PLoS ONE, 2017)", "settings_in_all_cases": "n = 1", "key": {"LYN": {"test_system": "LYN"}, "LZK": {"test_system": "T1, LZK", "T1 construct": "gene MAP3K13"}, "MAK": {"test_system": "MAK"}, "MAP3K15": {"test_system": "MAP3K15"}, "MAP3K1": {"test_system": "MAP3K1"}, "MAP3K2": {"test_system": "MAP3K2"}, "MAP3K3": {"test_system": "MAP3K3"}, "MAP3K4": {"test_system": "MAP3K4"}, "MAP4K2": {"test_system": "MAP4K2"}, "MAP4K3": {"test_system": "MAP4K3"}, "[1]": {"settings": "concentration: 1 μM, replicates: in singlicate"}}, "note": "Where two headings read alike, the source gives them in different places.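 Further: KINOMEscan kinase panel screen.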"}
{"molecule": "O=C(Nc1n[nH]c2nc(-c3nccs3)c(Br)cc12)C1CC1", "note": "[SB-742251]", "values": [{"measurement": "%Inh", "setting": "LYN; [1]", "value": 19, "unit": "%"}, {"measurement": "%Inh", "setting": "LZK; [1]", "value": 26, "unit": "%"}, {"measurement": "%Inh", "setting": "MAK; [1]", "value": 33, "unit": "%"}, {"measurement": "%Inh", "setting": "MAP3K15; [1]", "value": 0, "unit": "%"}, {"measurement": "%Inh", "setting": "MAP3K1; [1]", "value": 21, "unit": "%"}, {"measurement": "%Inh", "setting": "MAP3K2; [1]", "value": 0, "unit": "%"}, {"measurement": "%Inh", "setting": "MAP3K3; [1]", "value": 0, "unit": "%"}, {"measurement": "%Inh", "setting": "MAP3K4; [1]", "value": 0, "unit": "%"}, {"measurement": "%Inh", "setting": "MAP4K2; [1]", "value": 0, "unit": "%"}, {"measurement": "%Inh", "setting": "MAP4K3; [1]", "value": 0, "unit": "%"}]}
{"molecule": "O=C(Nc1ccc2c(c1)OCO2)NC1CCN(c2ccnc(Nc3ccc(F)cc3)n2)C1", "note": "(stereo not drawn) [GSK1379724]", "values": [{"measurement": "%Inh", "setting": "LYN; [1]", "value": 0, "unit": "%"}, {"measurement": "%Inh", "setting": "LZK; [1]", "value": 0, "unit": "%"}, {"measurement": "%Inh", "setting": "MAK; [1]", "value": 0, "unit": "%"}, {"measurement": "%Inh", "setting": "MAP3K15; [1]", "value": 0, "unit": "%"}, {"measurement": "%Inh", "setting": "MAP3K1; [1]", "value": 11, "unit": "%"}, {"measurement": "%Inh", "setting": "MAP3K2; [1]", "value": 6, "unit": "%"}, {"measurement": "%Inh", "setting": "MAP3K3; [1]", "value": 0, "unit": "%"}, {"measurement": "%Inh", "setting": "MAP3K4; [1]", "value": 40, "unit": "%"}, {"measurement": "%Inh", "setting": "MAP4K2; [1]", "value": 0, "unit": "%"}, {"measurement": "%Inh", "setting": "MAP4K3; [1]", "value": 0, "unit": "%"}]}
{"molecule": "Cn1ccc2ncnc(Oc3ccc(NC(=O)Nc4ccccc4)cc3)c21", "values": [{"measurement": "%Inh", "setting": "LYN; [1]", "value": 6, "unit": "%"}, {"measurement": "%Inh", "setting": "LZK; [1]", "value": 9, "unit": "%"}, {"measurement": "%Inh", "setting": "MAK; [1]", "value": 6, "unit": "%"}, {"measurement": "%Inh", "setting": "MAP3K15; [1]", "value": 0, "unit": "%"}, {"measurement": "%Inh", "setting": "MAP3K1; [1]", "value": 0, "unit": "%"}, {"measurement": "%Inh", "setting": "MAP3K2; [1]", "value": 0, "unit": "%"}, {"measurement": "%Inh", "setting": "MAP3K3; [1]", "value": 11, "unit": "%"}, {"measurement": "%Inh", "setting": "MAP3K4; [1]", "value": 10, "unit": "%"}, {"measurement": "%Inh", "setting": "MAP4K2; [1]", "value": 0, "unit": "%"}, {"measurement": "%Inh", "setting": "MAP4K3; [1]", "value": 18, "unit": "%"}]}
{"molecule": "Fc1cccc(COc2nnc(-c3ccc4c(c3)CCO4)o2)c1", "values": [{"measurement": "%Inh", "setting": "LYN; [1]", "value": 6, "unit": "%"}, {"measurement": "%Inh", "setting": "LZK; [1]", "value": 14, "unit": "%"}, {"measurement": "%Inh", "setting": "MAK; [1]", "value": 0, "unit": "%"}, {"measurement": "%Inh", "setting": "MAP3K15; [1]", "value": 17, "unit": "%"}, {"measurement": "%Inh", "setting": "MAP3K1; [1]", "value": 17, "unit": "%"}, {"measurement": "%Inh", "setting": "MAP3K2; [1]", "value": 0, "unit": "%"}, {"measurement": "%Inh", "setting": "MAP3K3; [1]", "value": 0, "unit": "%"}, {"measurement": "%Inh", "setting": "MAP3K4; [1]", "value": 0, "unit": "%"}, {"measurement": "%Inh", "setting": "MAP4K2; [1]", "value": 0, "unit": "%"}, {"measurement": "%Inh", "setting": "MAP4K3; [1]", "value": 2, "unit": "%"}]}
{"molecule": "Cc1nnc(-c2ccc3occ(-c4ccc(S(C)=O)cc4)c3c2)[nH]1", "note": "(stereo not drawn)", "values": [{"measurement": "%Inh", "setting": "LYN; [1]", "value": 18, "unit": "%"}, {"measurement": "%Inh", "setting": "LZK; [1]", "value": 0, "unit": "%"}, {"measurement": "%Inh", "setting": "MAK; [1]", "value": 0, "unit": "%"}, {"measurement": "%Inh", "setting": "MAP3K15; [1]", "value": 10, "unit": "%"}, {"measurement": "%Inh", "setting": "MAP3K1; [1]", "value": 24, "unit": "%"}, {"measurement": "%Inh", "setting": "MAP3K2; [1]", "value": 1, "unit": "%"}, {"measurement": "%Inh", "setting": "MAP3K3; [1]", "value": 0, "unit": "%"}, {"measurement": "%Inh", "setting": "MAP3K4; [1]", "value": 2, "unit": "%"}, {"measurement": "%Inh", "setting": "MAP4K2; [1]", "value": 0, "unit": "%"}, {"measurement": "%Inh", "setting": "MAP4K3; [1]", "value": 11, "unit": "%"}]}
{"molecule": "Cc1ccc(NC(=O)Nc2cccc(C(F)(F)F)c2)cc1", "note": "[GSK955403]", "values": [{"measurement": "%Inh", "setting": "LYN; 1 µM", "value": 0, "unit": "%"}, {"measurement": "%Inh", "setting": "LZK; 1 µM", "value": 0, "unit": "%"}, {"measurement": "%Inh", "setting": "MAK; 1 µM", "value": 0, "unit": "%"}, {"measurement": "%Inh", "setting": "MAP3K15; 1 µM", "value": 0, "unit": "%"}, {"measurement": "%Inh", "setting": "MAP3K1; 1 µM", "value": 0, "unit": "%"}, {"measurement": "%Inh", "setting": "MAP3K2; 1 µM", "value": 0, "unit": "%"}, {"measurement": "%Inh", "setting": "MAP3K3; 1 µM", "value": 3, "unit": "%"}, {"measurement": "%Inh", "setting": "MAP3K4; 1 µM", "value": 35, "unit": "%"}, {"measurement": "%Inh", "setting": "MAP4K2; 1 µM", "value": 0, "unit": "%"}, {"measurement": "%Inh", "setting": "MAP4K3; 1 µM", "value": 0, "unit": "%"}]}
{"molecule": "COc1cc2nccc(Nc3ccc(NC(=O)c4ccc(C)cc4)c(O)c3)c2cc1OC.Cl", "note": "[GW440132]", "values": [{"measurement": "%Inh", "setting": "LYN; [1]", "value": 28, "unit": "%"}, {"measurement": "%Inh", "setting": "LZK; [1]", "value": 0, "unit": "%"}, {"measurement": "%Inh", "setting": "MAK; [1]", "value": 13, "unit": "%"}, {"measurement": "%Inh", "setting": "MAP3K15; [1]", "value": 13, "unit": "%"}, {"measurement": "%Inh", "setting": "MAP3K1; [1]", "value": 10, "unit": "%"}, {"measurement": "%Inh", "setting": "MAP3K2; [1]", "value": 9, "unit": "%"}, {"measurement": "%Inh", "setting": "MAP3K3; [1]", "value": 0, "unit": "%"}, {"measurement": "%Inh", "setting": "MAP3K4; [1]", "value": 2, "unit": "%"}, {"measurement": "%Inh", "setting": "MAP4K2; [1]", "value": 0, "unit": "%"}, {"measurement": "%Inh", "setting": "MAP4K3; [1]", "value": 8, "unit": "%"}]}
{"molecule": "CC1=C(C(=O)Nc2cc3cn[nH]c3cc2F)C(c2ccc(C(F)(F)F)cc2)CC(=O)N1", "note": "(stereo not drawn) [GSK429286]", "values": [{"measurement": "%Inh", "setting": "LYN; [1]", "value": 0, "unit": "%"}, {"measurement": "%Inh", "setting": "LZK; [1]", "value": 0, "unit": "%"}, {"measurement": "%Inh", "setting": "MAK; [1]", "value": 0, "unit": "%"}, {"measurement": "%Inh", "setting": "MAP3K15; [1]", "value": 16, "unit": "%"}, {"measurement": "%Inh", "setting": "MAP3K1; [1]", "value": 30, "unit": "%"}, {"measurement": "%Inh", "setting": "MAP3K2; [1]", "value": 3, "unit": "%"}, {"measurement": "%Inh", "setting": "MAP3K3; [1]", "value": 0, "unit": "%"}, {"measurement": "%Inh", "setting": "MAP3K4; [1]", "value": 0, "unit": "%"}, {"measurement": "%Inh", "setting": "MAP4K2; [1]", "value": 0, "unit": "%"}, {"measurement": "%Inh", "setting": "MAP4K3; [1]", "value": 0, "unit": "%"}]}
{"molecule": "CC(=O)Nc1nc2cnc(Nc3cc(NC(=O)c4cccc(CCC#N)c4)ccc3C)nc2s1", "values": [{"measurement": "%Inh", "setting": "LYN; [1]", "value": 25, "unit": "%"}, {"measurement": "%Inh", "setting": "LZK; [1]", "value": 24, "unit": "%"}, {"measurement": "%Inh", "setting": "MAK; [1]", "value": 0, "unit": "%"}, {"measurement": "%Inh", "setting": "MAP3K15; [1]", "value": 8, "unit": "%"}, {"measurement": "%Inh", "setting": "MAP3K1; [1]", "value": 0, "unit": "%"}, {"measurement": "%Inh", "setting": "MAP3K2; [1]", "value": 0, "unit": "%"}, {"measurement": "%Inh", "setting": "MAP3K3; [1]", "value": 20, "unit": "%"}, {"measurement": "%Inh", "setting": "MAP3K4; [1]", "value": 0, "unit": "%"}, {"measurement": "%Inh", "setting": "MAP4K2; [1]", "value": 0, "unit": "%"}, {"measurement": "%Inh", "setting": "MAP4K3; [1]", "value": 0, "unit": "%"}]}
